Screening data as filed in PubChem BioAssay.
CBX7 inh = CBX7 chromodomain binding inhibitors, primary screen, biochemical, AlphaScreen; Chromobox protein homolog 7 (Homo sapiens), O95931; AlphaScreen His6-CBX7 / biotin-H3K27me3 peptide binding; active compounds read low; normalised signal (fraction of DMSO) (concentration not given with the values); 66,000 compounds, 1.1% hits; in the data active = normalised signal below about 0.5
Target sequence (O95931 whole entry, looked up): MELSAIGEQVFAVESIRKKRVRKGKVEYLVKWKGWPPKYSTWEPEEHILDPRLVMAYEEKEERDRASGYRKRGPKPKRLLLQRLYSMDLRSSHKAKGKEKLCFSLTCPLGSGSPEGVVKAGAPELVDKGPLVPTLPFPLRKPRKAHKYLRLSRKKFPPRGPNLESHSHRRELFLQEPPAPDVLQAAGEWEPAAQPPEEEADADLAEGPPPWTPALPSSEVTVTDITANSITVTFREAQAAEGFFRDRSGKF
* marks the source's active call; other numbers are inactive results; ! = repeats disagree. Many of the other results were omitted from the sample, so hits are more common in it than they were.

SMILES	CBX7 inh
Cc1ccc(NC(=O)C(NS(=O)(=O)c2ccc3c(c2)CCC(=O)N3)c2ccccc2)cc1 (stereo not drawn)	1.1
C=CCc1cc(C)ccc1OCC(O)CN1CCCCC1 (stereo not drawn)	1
CCN(CCCNC(=O)c1cc(-c2ccncc2)nc2ccccc12)c1ccccc1	0.31*
COc1ccc(N2Cc3cccc(C(=O)NC4CCCC4)c3C2=O)cc1	1.1
O=C(Nc1nnc(-c2ccc(Cl)s2)o1)c1ccc(S(=O)(=O)N2CCCC2)cc1	0.046*
COc1ccc2nc(NC(=O)C3CCN(S(=O)(=O)c4c(C)n[nH]c4C)CC3)sc2c1	1
CCC1CCCCN1S(=O)(=O)c1ccc(C(=O)Nc2nnc(-c3cccs3)o2)cc1 (stereo not drawn)	0.91
Cc1ccccc1CN1C(=O)C(O)(CC(=O)c2ccccc2)c2ccccc21 (stereo not drawn)	0.91
O=C(CCCN1C(=O)c2ccccc2C1=O)Nc1c2c(nc3c1CCC3)CCC2	1.1
CCn1ncc(CN(C)C(=O)c2cc(-c3ccccc3)nc3ccc(Br)cc23)c1C	0.99
COc1ccc(-c2nnc(NC(=O)c3ccc(Cl)cc3)o2)cc1	0.55
Cc1ccccc1NC(=O)c1nc[nH]c1C(=O)Nc1ccccc1C	0.74
COc1ccc(-c2csc(Nc3ccc(NC(C)=O)cc3)n2)cc1	0.78
COc1ccc(CNC(=O)c2ccc3c(c2)N(Cc2ccccc2)C(=O)CS3)cc1	0.95
CN(C)S(=O)(=O)c1ccc(C(=O)Nc2nnc(-c3cccs3)o2)cc1	0.22*
Cc1ccccc1NC(=O)C1CCN(c2nc3ccccc3[nH]2)CC1	0.97
CCOc1ccc(N2C(=O)CC(NCCc3ccccc3F)C2=O)cc1 (stereo not drawn)	0.95
c1ccc(-c2csc(N3CCN(C(c4ccccc4)c4ccccc4)CC3)n2)cc1	1
Cc1nc(Nc2ccccc2F)c2c(C)c(C)sc2n1	0.47*
COc1ccc(OC)c(NCC(O)Cn2c3ccccc3c3ccccc32)c1 (stereo not drawn)	0.3*
Cc1ccc(N2C(=O)CC(NCCc3ccc(Cl)cc3)C2=O)cc1 (stereo not drawn)	1.1
Cc1ccccc1NC(=O)Cn1cc(S(=O)(=O)c2ccc(Cl)cc2)c(=O)c2ccccc21	0.92
CCCn1cnc2cc(NCc3ccc(OC)cc3OC)ccc21	0.88
Cc1ccc2oc(-c3cccc(NC(=O)c4ccccc4Cl)c3)nc2c1	0.92
Clc1ccccc1Cc1noc(-c2ccccc2Br)n1	1.3
SMILES	CBX7 inh
COc1cc(OC)cc(-c2nnc(NC(=O)c3ccc(S(=O)(=O)N4CCOCC4)cc3)o2)c1	0.85
CC(C)c1cc(C(=O)N2CCN(c3ccccc3)CC2)no1	1.1
CCOc1ccc(-n2c(Cc3cc(=O)[nH]c(=O)[nH]3)nnc2SCC(=O)N2CCOCC2)cc1	0.78
COc1ccc(CCNC(=O)c2nc(-c3ccccc3)oc2C)cc1OC	1
Cc1ccn2c(Nc3ccccc3C)c(-c3ccc(Cl)cc3)nc2c1	0.85
COc1cc(S(=O)(=O)NCCc2c(C)[nH]c3ccc(C)cc23)ccc1Cl	0.43*
COc1ccc(S(=O)(=O)NCCc2c(C)[nH]c3ccc(C)cc23)cc1OC	0.63
COc1cccc(CNc2ccc3c(c2)nc(C)n3C)c1	1
COc1ccc(CNc2cc(C)nc3c(-c4ccc(OC)c(OC)c4)c(C)nn23)cc1	0.92
O=C(CSc1nc(Nc2ccc3c(c2)OCO3)c2ccccc2n1)c1ccc(F)cc1	0.78
COc1ccccc1CN(C)CCc1ccccn1	1
Cc1ccc(NC2c3ncccc3C(=O)N2Cc2ccc(F)cc2)cc1C (stereo not drawn)	0.79
O=C(Cn1ccc2ccccc2c1=O)NCCCN1CCCC1	1.1
CCOc1ccc(Nc2nnc(C(C)(C)C)c(=O)[nH]2)cc1	1
Cc1cccc2c1-c1sc(C(=O)NCCc3ccsc3)cc1CO2	1.2
COc1ccc(CNc2sc3c(c2C(=O)Nc2cc(OC)ccc2OC)CCC3)cc1	0.98
Cc1cc(C)cc(C(=O)Nc2c3c(nn2-c2ccc(Cl)cc2)CSC3)c1	1
COc1ccc(Nc2nc(-c3sc(N)nc3C)cs2)cc1	0.31*
